Calls of active or inactive are those of the source.
Assays:
[1] = small molecules captured by biotinylated probe aFSTL3 – biochemical, small-molecule microarray, fluorescence 635/667, stem cell growth factor project, primary screen (AID 1064); conditions: higher = more signal;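 also: measures binding of the biotinylated anti-FSTL3 antibody to printed compounds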
[2] = binders from COS7 lysate, DM2A8 probe, primary screen, torsin A project, cell lysate, small-molecule microarray, fluorescence 635/667 (AID 1065); conditions: higher = more signal, COS7 lysate expressing mutant human TOR1A
[3] = small molecules captured by biotinylated probe aFGF2 – biochemical, small-molecule microarray, fluorescence 635/667, stem cell growth factor project, primary screen (AID 1067); conditions: higher = more signal;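 also: measures binding of biotinylated aFGF2 protein to printed compounds on slides; z-score merges feature fluorescence and signal-to-noise across triplicate slides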
[4] = small molecules captured by biotinylated probe aFGF10 – biochemical, small-molecule microarray, fluorescence 635/667, stem cell growth factor project, primary screen (AID 1071); conditions: higher = more signal;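 also: score merges 667 nm spot intensity and signal to noise from triplicate slides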
[5] = molecular target: Neurogenic locus notch homolog protein 2 (Homo sapiens) (UniProt Q04721); assay: small molecules binding Notch2 protein – biochemical, small-molecule microarray, 635 nm fluorescence, stem cell growth factors, primary screen (AID 1073); conditions: higher = more signal
[6] = molecular target: Pro-neuregulin-1, membrane-bound isoform (Homo sapiens) (UniProt Q02297); assay: small molecules binding neuregulin-1 protein – biochemical, small-molecule microarray, fluorescence 635/667, psychiatric disease protein project, primary screen (AID 1075); conditions: NRG1 binding, 635 nm fluorescence, higher = more signal;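 also: score combines 667 nm spot fluorescence with signal to noise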
[7] = test system: Neuregulin-1 EGF-like domain; assay: small molecules binding NRG1 EGF domain – biochemical, small-molecule microarray, 635 nm fluorescence, primary screen (AID 1081); conditions: higher = more signal;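 also: binding of the protein to compounds printed on small-molecule microarray slides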
[8] = FRG1 expression reporter modulators in myotubes – cell-based, C2C12 myotubes, firefly/Renilla luciferase, luminescence, FRG1 inhibition for FSHD, primary screen (AID 1084); conditions: FRG1 promoter luciferase, higher = more signal, called active from +8 up or from −8 down
[9] = small molecules captured by biotinylated probe aFST – biochemical, small-molecule microarray, fluorescence 635/667, stem cell growth factor project, primary screen (AID 1086); conditions: higher = more signal;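 also: score merges 667 nm fluorescence with signal-to-noise of each printed compound spot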
[10] = binders of probe aHhip on microarray, primary screen, stem cell growth factor project, biochemical, small-molecule microarray, fluorescence 635/667 (AID 1087); conditions: higher = more signal;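 also: score merges spot fluorescence at 667nm with spot signal to noise ratio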

Chain of Pro-neuregulin-1, membrane-bound isoform (Homo sapiens) (Q02297 whole entry, looked up, the tested form may be a part, canonical isoform): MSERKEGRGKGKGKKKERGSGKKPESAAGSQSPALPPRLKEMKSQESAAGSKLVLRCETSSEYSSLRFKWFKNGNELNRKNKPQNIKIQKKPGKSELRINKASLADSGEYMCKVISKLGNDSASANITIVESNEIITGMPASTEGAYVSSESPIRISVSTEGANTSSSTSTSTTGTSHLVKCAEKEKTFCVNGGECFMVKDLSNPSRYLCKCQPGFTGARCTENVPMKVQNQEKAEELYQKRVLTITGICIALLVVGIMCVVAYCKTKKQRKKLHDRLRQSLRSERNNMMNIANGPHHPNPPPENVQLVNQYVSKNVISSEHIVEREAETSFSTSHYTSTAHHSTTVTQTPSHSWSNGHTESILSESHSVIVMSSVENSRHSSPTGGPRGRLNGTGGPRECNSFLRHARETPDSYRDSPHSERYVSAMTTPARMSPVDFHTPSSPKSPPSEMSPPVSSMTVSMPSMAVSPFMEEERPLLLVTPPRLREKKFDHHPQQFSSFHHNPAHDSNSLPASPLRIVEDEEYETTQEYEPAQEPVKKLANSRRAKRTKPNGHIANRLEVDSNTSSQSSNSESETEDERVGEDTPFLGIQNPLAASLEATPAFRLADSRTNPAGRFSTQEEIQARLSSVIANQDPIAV
Chain of Neurogenic locus notch homolog protein 2 (Homo sapiens) (Q04721 whole entry, looked up, canonical isoform): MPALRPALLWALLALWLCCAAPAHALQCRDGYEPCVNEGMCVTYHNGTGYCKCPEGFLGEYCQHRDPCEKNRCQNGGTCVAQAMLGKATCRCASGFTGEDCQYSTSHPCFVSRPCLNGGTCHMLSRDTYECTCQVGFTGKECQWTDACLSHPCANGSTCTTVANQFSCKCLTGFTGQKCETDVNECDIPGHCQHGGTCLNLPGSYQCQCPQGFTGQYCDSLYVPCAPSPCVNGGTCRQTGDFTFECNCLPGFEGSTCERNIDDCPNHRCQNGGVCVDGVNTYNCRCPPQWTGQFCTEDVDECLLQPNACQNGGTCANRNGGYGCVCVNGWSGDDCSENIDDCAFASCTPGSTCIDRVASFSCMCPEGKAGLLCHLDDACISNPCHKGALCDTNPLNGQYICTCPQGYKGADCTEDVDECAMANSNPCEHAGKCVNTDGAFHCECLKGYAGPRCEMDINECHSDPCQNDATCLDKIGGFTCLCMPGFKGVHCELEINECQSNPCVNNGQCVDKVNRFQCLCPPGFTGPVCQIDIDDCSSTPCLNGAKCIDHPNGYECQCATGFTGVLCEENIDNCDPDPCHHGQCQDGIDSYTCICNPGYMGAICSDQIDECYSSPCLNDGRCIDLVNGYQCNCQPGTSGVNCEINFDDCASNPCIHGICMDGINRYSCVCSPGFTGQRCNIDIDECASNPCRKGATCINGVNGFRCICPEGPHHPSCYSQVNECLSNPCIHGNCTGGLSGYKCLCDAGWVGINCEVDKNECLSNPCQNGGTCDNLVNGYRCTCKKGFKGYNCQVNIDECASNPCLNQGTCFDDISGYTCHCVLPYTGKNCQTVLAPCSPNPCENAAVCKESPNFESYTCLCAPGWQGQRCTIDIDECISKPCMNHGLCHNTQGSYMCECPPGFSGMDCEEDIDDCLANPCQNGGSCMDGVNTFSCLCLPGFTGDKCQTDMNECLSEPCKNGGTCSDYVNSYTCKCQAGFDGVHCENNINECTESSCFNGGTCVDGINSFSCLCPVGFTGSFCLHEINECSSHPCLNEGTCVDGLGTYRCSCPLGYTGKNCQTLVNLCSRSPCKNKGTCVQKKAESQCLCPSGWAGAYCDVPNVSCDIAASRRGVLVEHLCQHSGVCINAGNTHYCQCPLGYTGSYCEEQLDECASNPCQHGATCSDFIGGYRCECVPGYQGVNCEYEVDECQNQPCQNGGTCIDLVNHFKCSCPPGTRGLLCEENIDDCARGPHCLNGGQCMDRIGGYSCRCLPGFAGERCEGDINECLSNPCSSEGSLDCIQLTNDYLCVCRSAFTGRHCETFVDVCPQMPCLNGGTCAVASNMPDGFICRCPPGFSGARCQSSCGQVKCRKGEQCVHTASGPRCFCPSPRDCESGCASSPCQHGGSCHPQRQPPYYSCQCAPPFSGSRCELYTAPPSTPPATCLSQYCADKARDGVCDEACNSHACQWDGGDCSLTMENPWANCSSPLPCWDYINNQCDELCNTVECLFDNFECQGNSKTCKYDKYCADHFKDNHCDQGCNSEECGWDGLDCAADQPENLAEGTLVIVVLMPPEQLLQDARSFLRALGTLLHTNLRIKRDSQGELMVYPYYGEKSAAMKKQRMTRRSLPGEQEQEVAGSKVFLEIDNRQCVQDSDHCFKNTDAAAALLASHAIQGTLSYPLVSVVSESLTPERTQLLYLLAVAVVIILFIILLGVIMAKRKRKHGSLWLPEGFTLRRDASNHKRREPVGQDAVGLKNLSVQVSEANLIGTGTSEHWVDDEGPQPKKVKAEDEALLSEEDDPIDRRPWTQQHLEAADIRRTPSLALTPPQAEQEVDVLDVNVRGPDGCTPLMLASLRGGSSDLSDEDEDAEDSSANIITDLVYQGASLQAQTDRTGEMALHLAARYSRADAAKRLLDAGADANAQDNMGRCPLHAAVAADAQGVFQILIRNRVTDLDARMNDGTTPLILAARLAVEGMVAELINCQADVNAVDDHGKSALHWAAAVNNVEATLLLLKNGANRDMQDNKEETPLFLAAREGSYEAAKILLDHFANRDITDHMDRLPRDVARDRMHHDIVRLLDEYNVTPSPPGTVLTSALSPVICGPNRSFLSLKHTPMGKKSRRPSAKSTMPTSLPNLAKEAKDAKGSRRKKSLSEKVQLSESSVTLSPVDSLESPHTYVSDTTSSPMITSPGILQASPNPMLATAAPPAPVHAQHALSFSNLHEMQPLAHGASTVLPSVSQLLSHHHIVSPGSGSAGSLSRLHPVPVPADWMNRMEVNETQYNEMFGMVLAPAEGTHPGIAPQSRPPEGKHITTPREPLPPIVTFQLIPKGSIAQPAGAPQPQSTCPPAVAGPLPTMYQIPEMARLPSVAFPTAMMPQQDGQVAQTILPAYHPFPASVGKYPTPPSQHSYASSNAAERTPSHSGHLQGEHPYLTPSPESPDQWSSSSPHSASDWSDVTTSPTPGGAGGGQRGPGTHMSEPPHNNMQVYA

Structure (SMILES)	composite z-score [1]	composite z-score [2]	composite z-score [3]	composite z-score [4]	composite z-score [5]	composite z-score [6]	composite z-score [7]	z-score [8]	composite z-score [9]	composite z-score [10]
Cc1ccc(F)cc1S(=O)(=O)N[C@@H]1CCN(Cc2ccc(Br)cc2)C1	-0.414	0.673	-0.23	-0.207	0.414	-0.107	0.035	-2.08 (inactive)	0.258	-0.0994
COc1ccc(C#Cc2ccc3c(c2)[C@]2(C(=O)N3)[C@H](C(=O)O)[C@H]3C(=O)O[C@H](c4ccccc4)[C@H](c4ccccc4)N3[C@@H]2c2ccc(O)cc2)cc1	0.499	0.928	-0.0557	0.221	-0.0571	0.418	1.28	0.247 (inactive)	0.105	-0.134
CC(C)NC(=O)[C@@]1(c2ccc([N+](=O)[O-])cc2)CC(=O)N(C2CCCCC2)[C@@H]1c1ccc(CO)cc1	-0.903	1.08	0.0584	0.817	0.261	1.69	1.35	-0.629 (inactive)	-0.114	-0.172
COCCOC(=O)N1C(=O)[C@@]2(c3cc(C#CC4(O)CCCCCC4)ccc31)[C@H](c1ccc(O)cc1)N1[C@H](c3ccccc3)[C@H](c3ccccc3)OC(=O)[C@H]1[C@@H]2C(=O)N1CCN(c2ncccn2)CC1	-0.133	0.837	0.0702	0.292	0.895	1.33	1.24	0.821 (inactive)	0.756	0.132
CCCCC[C@H]1OC[C@@]23C=C(Br)[C@@H](CC12)[C@@]1(CO1)C3=O (stereo not given in full)	-0.41	0.878	-0.2	-0.112	-0.308	-0.556	-0.497	0.201 (inactive)	-0.252	-0.132
[N-]=[N+]=Nc1ccccc1C[C@@]1(C(=O)NCCN2CCOCC2)N=C(c2ccc(OCCCO)cc2)O[C@@H]1c1ccccc1N=[N+]=[N-]	0.59	0.639	-0.167	1.28	1.04	1.69	1.29	-2.04 (inactive)	0.98	0.122
C=CCNC(=O)[C@@H]1[C@H]2C(=O)O[C@H](c3ccccc3)[C@H](c3ccccc3)N2[C@H](c2ccc(OCCO)cc2)[C@@]12C(=O)N(C(=O)OCCOC)c1ccc(C#Cc3ccc(OC)cc3)cc12	-0.412	0.1	-0.126	0.0179	0.801	1.1	1.07	-0.309 (inactive)	0.267	-0.0955
COc1ccc([Si](C)(C)[C@H]2[C@H](CC(=O)N(CCO)Cc3ccccc3)O[C@@]3(C(=O)N(C)c4c(Br)cc(C)cc43)[C@@H]2C)cc1	0.145	0.671	-0.0861	0.208	-0.0381	0.435	1.22	-2.73 (inactive)	0.152	0.107
O=C1O[C@@H](c2ccccc2)[C@@H](c2ccccc2)N2[C@@H](c3ccc(OCCO)cc3)[C@]3(C(=O)Nc4ccc(C#CC5=CCCCC5)cc43)[C@@H](C(=O)NC[C@H](O)c3ccccc3)[C@H]12	-0.94	0.297	-0.0384	0.6	1.48	0.655	1.13	2.03 (inactive)	0.126	-0.142
O=C1N(CCS(=O)(=O)c2ccccc2)c2ccccc2[C@H]2OC(c3ccc(OCCCO)cc3)=N[C@@]12Cc1ccccc1	0.529	0.756	0.0918	0.102	0.918	-0.0845	1.29	-0.375 (inactive)	0.772	-0.0663
COC(=O)[C@@]1(Cc2ccc(OC)cc2)[C@H]2c3cc(C(=O)N4CCCC4)n(CCc4c[nH]c5ccc(O)cc45)c3C[C@H]2CN1C(=O)c1ccccc1	0.77	0.0885	0.155	0.897	1.7	1.44	1.37	0.829 (inactive)	1.46	-0.374
Cc1ccc(S[C@]2(C(=O)NCc3ccccc3)CC(=O)N(C3CCCCC3)[C@@H]2c2ccc(CO)cc2I)cc1	1.27	-0.0582	0.11	0.339	0.553	1.17	1.19	-2.84 (inactive)	0.455	-0.132
C=CCN1C(=O)[C@]2(CCS(=O)(=O)c3ccccc3)N=C(c3ccc(OCCCO)cc3)O[C@@H]2c2ccccc21	-0.104	0.264	0.0109	0.162	0.84	0.445	1.28	-1.9 (inactive)	0.454	-0.121

From PubChem BioAssay
